Measured values as given in ChEMBL document CHEMBL3988442, “University of Dundee, Small-Polar-MMV Screening Library” (2021).
For part of these data: Potency and affinity values are given separately.

Columns and labels:
Parameters in all cases: scale not given: direction of the effect not stated beside the values
[1] = biological target: Protein translocase subunit SecA (Escherichia coli (strain K12)) (UniProt P10408); test: Assay to Identify E. coli SecA ATPase Inhibitors; type: functional; settings: 30 µM
Chain of Protein translocase subunit SecA (Escherichia coli (strain K12)) (P10408 whole entry): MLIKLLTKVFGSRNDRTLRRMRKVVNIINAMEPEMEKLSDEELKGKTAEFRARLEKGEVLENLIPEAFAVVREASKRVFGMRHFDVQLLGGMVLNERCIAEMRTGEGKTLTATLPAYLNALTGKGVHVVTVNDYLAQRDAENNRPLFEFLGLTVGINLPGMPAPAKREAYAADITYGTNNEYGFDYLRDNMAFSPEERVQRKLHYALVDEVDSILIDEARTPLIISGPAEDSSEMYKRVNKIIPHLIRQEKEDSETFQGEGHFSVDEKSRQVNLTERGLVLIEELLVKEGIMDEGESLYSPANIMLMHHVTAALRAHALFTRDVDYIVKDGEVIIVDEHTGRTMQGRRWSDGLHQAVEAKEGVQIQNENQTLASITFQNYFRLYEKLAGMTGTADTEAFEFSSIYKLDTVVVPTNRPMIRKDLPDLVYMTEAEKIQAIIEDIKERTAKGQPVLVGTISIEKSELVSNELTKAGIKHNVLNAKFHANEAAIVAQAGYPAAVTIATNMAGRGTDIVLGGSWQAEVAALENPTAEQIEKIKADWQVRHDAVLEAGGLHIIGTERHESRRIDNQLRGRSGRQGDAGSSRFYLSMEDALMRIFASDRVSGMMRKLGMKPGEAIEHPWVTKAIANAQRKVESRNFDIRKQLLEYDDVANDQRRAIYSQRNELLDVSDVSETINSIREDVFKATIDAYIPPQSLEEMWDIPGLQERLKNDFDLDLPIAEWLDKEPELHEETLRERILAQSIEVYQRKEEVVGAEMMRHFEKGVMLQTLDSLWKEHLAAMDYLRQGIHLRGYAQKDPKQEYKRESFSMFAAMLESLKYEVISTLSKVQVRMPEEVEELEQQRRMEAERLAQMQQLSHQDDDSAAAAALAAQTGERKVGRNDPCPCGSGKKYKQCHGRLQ

[2] = biological target: T1, Ubiquitin-activating enzyme e1, putative (Leishmania donovani (strain BPK282A1)) (UniProt E9BSI1); test: Leishmania donovani Ubiquitin Activating Enzyme (LdE1); type: functional; settings: 30 µM
T1 sequence (whole entry): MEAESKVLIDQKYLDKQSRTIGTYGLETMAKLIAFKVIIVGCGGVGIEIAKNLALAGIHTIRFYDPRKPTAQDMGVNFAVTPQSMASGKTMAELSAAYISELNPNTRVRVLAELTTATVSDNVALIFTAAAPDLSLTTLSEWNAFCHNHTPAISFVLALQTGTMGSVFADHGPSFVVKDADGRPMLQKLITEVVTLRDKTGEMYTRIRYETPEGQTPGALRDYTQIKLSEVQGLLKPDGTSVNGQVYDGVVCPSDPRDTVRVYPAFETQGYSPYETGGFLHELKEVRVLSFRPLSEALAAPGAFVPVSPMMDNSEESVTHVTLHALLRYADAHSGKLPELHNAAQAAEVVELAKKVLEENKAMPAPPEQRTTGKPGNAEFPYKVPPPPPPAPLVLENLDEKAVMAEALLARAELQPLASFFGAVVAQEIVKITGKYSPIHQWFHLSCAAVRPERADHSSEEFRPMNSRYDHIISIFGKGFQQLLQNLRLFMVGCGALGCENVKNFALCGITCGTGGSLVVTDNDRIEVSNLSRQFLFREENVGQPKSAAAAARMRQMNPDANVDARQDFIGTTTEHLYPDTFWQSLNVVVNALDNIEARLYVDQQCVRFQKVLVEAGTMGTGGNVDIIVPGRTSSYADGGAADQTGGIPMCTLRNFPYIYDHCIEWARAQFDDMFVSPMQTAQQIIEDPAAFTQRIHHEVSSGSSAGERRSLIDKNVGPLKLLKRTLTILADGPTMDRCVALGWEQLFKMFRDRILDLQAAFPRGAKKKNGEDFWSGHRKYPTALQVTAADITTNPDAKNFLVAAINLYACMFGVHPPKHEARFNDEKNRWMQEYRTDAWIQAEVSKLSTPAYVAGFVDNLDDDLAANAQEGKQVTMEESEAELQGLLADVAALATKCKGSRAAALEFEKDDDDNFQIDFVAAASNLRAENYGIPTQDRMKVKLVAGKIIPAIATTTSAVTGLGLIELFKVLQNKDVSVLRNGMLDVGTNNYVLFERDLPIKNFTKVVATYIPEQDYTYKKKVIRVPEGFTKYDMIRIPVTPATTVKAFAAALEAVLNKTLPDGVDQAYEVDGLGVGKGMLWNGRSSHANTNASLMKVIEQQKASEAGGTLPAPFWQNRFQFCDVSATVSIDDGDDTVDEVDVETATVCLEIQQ

[3] = biological target: T2, Aspartate--tRNA(Asp/Asn) ligase (Mycobacterium tuberculosis (strain ATCC 25618 / H37Rv)) (UniProt P9WFW3); test: Assay for Asp RNA synthetase-1 from Mycobacterium tuberculosis; type: functional; settings: 30 µM; note: in the data most compounds retested in dose-response had high values
T2 sequence (whole entry): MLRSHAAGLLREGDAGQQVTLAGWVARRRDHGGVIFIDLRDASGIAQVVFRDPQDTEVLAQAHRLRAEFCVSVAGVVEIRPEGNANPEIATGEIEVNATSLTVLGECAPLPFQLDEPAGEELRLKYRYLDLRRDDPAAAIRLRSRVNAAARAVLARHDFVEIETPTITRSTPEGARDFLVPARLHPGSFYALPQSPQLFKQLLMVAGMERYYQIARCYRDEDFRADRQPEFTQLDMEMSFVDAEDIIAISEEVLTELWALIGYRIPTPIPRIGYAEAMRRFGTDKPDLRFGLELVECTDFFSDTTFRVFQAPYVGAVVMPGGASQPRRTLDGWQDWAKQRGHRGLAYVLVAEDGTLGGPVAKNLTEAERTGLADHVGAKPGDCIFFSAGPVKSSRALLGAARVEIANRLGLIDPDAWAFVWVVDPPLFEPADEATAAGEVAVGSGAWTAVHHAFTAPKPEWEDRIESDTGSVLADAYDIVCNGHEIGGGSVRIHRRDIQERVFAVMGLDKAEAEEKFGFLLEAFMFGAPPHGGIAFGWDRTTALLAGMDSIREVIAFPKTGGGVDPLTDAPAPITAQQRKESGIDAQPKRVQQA

[4] = biological target: AMP-activated protein kinase, AMPK (Homo sapiens) (UniProt P54646+O43741+P54619+Q9UGJ0+Q9Y478+Q13131+Q9UGI9); test: AMP-dependent Kinase enzyme assay. An in vitro enzyme assay that detects ADP turnover that is directly proportional to AMPK activity. This uses naive AMPK that is activated during the assay with MK-8722; type: functional; settings: 30 µM
[5] = biological target: Sialic acid-binding Ig-like lectin 9 (Homo sapiens) (UniProt Q9Y336); test: Hs-Siglec9 ALPHAscreen SOP 20170721; settings: 10 µM
Chain of Sialic acid-binding Ig-like lectin 9 (Homo sapiens) (Q9Y336 whole entry): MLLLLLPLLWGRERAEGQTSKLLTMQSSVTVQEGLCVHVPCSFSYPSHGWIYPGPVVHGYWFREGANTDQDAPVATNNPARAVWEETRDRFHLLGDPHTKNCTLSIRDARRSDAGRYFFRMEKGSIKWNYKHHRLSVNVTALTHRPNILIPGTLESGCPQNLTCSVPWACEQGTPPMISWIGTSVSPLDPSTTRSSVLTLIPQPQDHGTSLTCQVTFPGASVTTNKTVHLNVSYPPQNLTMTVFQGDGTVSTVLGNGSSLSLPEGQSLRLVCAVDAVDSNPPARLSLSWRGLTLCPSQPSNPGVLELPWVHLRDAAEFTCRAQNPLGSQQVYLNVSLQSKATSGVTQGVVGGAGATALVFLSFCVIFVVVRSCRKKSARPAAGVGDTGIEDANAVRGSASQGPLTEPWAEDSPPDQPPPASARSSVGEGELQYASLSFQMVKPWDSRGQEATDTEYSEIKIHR

Trypanosoma cruzi = test: Trypanosoma cruzi phosphomannomutase and mannose-1-phosphate guanylyltransferase assay; type: functional; settings: 10 µM
[6] = biological target: T3, Arginase-2, mitochondrial (Homo sapiens) (UniProt P78540); test: in vitro enzyme assay to detect the production of urea directly proportional to the activity of Arginase II; type: functional; settings: 33.3 µM; note: in the data most compounds retested in dose-response had high values
T3 sequence (whole entry): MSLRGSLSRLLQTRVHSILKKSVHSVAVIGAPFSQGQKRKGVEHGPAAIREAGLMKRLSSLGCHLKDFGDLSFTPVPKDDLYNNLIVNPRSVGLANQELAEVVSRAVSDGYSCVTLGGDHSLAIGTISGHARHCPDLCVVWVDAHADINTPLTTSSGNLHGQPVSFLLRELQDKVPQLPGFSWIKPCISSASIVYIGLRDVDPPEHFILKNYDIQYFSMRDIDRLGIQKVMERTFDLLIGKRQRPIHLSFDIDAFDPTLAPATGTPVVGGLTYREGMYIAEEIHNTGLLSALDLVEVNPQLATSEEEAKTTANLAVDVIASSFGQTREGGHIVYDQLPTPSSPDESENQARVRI

[7] = biological target: T4, Proteasome subunit beta (Trypanosoma cruzi) (UniProt O96673); test: Trypanosoma cruzi proteasome chymotrypsin-like activity (TcProtChymo) assay.; note: in the data most compounds retested in dose-response had high values; type: functional; settings: 9.37 µM
T4 sequence (whole entry): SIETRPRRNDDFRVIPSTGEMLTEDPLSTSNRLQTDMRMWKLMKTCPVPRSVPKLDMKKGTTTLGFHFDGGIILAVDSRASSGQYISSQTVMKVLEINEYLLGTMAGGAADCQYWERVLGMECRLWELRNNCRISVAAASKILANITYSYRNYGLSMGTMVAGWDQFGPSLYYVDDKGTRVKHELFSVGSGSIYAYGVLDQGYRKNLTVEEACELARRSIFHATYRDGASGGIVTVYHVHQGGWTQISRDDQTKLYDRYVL

Homo sapiens = species on record: Homo sapiens; test: To identify inhibition of the IFN signalling (Jak-Stat) pathway via expression of an eGFP reporter gene under the control of an IFN-stimulated response element (ISRE) containing MxA promoter.; type: functional; settings: 30 µM
[8] = biological target: Shiga toxin 2 (Escherichia coli O157:H7) (UniProt P09385+P09386); test: E. coli 0.157:H7 Shiga Toxin SOP - stx2 screening assay; type: functional; settings: 30 µM
[9] = biological target: T5, Tyrosyl-tRNA synthetase, putative (Trypanosoma cruzi (strain CL Brener)) (UniProt Q4DSP6); test: Trypanosoma cruzi tyrosyl tRNA synthetase (TcYRS) _High Tyrosine SOP; type: functional; settings: 30 µM; note: in the data most compounds retested in dose-response had high values
T5 sequence (whole entry): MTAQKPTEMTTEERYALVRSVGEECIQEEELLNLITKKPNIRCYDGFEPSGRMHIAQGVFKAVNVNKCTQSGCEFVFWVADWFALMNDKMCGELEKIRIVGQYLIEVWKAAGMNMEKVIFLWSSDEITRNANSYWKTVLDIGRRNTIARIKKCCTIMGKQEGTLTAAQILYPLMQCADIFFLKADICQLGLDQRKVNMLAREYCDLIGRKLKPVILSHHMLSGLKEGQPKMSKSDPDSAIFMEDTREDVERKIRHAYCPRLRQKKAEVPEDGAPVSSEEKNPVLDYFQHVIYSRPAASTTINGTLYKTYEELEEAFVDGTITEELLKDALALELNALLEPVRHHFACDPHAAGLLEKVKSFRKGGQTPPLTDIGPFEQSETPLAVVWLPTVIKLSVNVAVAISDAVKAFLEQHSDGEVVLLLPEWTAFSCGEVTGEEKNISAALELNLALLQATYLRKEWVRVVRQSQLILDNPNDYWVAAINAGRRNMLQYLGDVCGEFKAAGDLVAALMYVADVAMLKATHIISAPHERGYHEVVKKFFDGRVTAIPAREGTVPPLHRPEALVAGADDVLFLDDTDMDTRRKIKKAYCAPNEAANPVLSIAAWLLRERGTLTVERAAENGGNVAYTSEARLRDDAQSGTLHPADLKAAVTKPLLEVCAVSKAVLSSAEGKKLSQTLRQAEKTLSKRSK

[10] = biological target: T5, Tyrosyl-tRNA synthetase, putative (Trypanosoma cruzi (strain CL Brener)); test: Trypanosoma cruzi tyrosyl tRNA synthetase (TcYRS) SOP; type: functional; settings: 30 µM
[11] = biological target: Chromo domain-containing protein 1 (Saccharomyces cerevisiae (strain ATCC 204508 / S288c) (Baker's yeast)) (UniProt P32657); test: ScCHD-1 Enzyme Inhibition Assay; type: functional; settings: 30 µM; note: in the data most compounds retested in dose-response had high values
Chain of Chromo domain-containing protein 1 (Saccharomyces cerevisiae (strain ATCC 204508 / S288c) (Baker's yeast)) (P32657 whole entry, the tested form may be a part): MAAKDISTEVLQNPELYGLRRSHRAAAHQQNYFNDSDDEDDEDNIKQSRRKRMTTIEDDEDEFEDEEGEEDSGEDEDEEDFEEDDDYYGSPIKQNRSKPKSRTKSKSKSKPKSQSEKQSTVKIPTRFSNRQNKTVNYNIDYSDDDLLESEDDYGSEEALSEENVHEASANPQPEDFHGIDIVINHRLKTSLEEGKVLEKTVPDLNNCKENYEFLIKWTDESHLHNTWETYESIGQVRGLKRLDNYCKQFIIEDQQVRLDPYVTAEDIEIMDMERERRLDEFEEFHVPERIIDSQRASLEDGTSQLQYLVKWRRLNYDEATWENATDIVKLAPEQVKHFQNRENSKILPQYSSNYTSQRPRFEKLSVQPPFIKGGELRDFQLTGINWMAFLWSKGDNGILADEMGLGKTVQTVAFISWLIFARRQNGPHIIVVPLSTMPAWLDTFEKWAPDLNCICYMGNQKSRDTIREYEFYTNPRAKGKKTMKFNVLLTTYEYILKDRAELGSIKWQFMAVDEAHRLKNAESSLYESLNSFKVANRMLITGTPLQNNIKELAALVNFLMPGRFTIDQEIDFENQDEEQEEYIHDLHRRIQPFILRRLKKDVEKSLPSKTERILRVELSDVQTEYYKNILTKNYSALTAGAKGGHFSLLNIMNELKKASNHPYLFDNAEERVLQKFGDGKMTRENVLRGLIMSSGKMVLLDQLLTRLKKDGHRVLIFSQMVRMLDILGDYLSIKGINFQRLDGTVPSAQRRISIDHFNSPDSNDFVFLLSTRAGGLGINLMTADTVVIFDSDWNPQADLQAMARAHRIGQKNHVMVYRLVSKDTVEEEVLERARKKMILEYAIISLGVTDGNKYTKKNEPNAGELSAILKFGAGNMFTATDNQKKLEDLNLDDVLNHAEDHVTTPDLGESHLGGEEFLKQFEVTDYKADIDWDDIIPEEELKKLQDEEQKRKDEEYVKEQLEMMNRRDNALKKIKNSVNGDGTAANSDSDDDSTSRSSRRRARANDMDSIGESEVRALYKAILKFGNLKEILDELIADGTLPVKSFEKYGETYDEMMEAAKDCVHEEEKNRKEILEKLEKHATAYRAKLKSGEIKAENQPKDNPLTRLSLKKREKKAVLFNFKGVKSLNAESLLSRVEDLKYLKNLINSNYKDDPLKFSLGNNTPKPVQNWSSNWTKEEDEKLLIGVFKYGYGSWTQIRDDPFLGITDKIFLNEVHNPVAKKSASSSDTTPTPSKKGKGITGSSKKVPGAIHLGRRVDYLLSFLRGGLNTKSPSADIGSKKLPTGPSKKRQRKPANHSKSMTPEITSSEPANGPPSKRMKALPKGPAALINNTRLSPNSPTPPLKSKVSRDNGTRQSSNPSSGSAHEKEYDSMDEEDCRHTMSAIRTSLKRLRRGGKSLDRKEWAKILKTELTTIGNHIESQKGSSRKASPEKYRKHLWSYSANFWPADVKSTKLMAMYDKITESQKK

| Structure (SMILES) | Percent Effect [1] [%] | Percent Effect [2] [%] | Percent Effect [3] [%] | Percent Effect [4] [%] | Percent Effect [5] [%] | Percent Effect (Trypanosoma cruzi) [%] | Percent Effect [6] [%] | Percent Effect [7] [%] | Percent Effect (Homo sapiens) [%] | Percent Effect [8] [%] | Percent Effect [9] [%] | Percent Effect [10] [%] | Percent Effect [11] [%] |
| --- | --- | --- | --- | --- | --- | --- | --- | --- | --- | --- | --- | --- | --- |
| c1ccc(CN2CCO[C@H]3[C@H](OCCN4CCCC4)CC[C@@H]32)nc1 | -1.73 | -2.67 | 0.641 | 2.45 | 8.64 | -2.7 | -53.2 | -0.855 | -6.91 | -16.4 | 4.17 | 5 | 0.266 |
| O=C(Cc1cccs1)N1C[C@@H]2OCCN(CC3CCCO3)[C@@H]2C1 (some centres undefined) | -3.88 | 0 | -5.27 | -1.33 | 4.51 | -2.58 | -0.399 | 15.3 | 15.2 | -19.8 | 2.08 | 6.17 | -0.242 |
| CCN(CC)C(=O)c1ccc(NC(=O)CNc2ccc(F)cc2Cl)cc1 | -1.29 | 10.5 | 5.36 | 5.61 | 3.25 | 2.04 | 0 | 16.6 | -29.3 | -38.1 | 9.57 | 15.6 | -3.17 |
| c1cc(COC[C@@H]2CCC[C@@]23CNCCO3)ccn1 | -6.97 | 8.11 | 4.08 | 91.3 | -11.6 | -6.94 | -3.5 | 10.7 | 2.47 | -12.9 | -3.24 | 0 | -2.52 |
| c1ccc(CN2C[C@@H]3CCCO[C@@H]3[C@H](Nc3ccccn3)C2)nc1 | -6.38 | 5.41 | 3.79 | -2.17 | 3.76 | 0.88 | 3.23 | 8.15 | -12.7 | 8.28 | 6.45 | 16.1 | -2.77 |
| Cc1ncccc1OCC(=O)N1CCN[C@H]2CS(=O)(=O)C[C@H]21 | -6.4 | 10.8 | 7.97 | -4.66 | 0.713 | 0.489 | 4.71 | 14.2 | -4.73 | 11.7 | 9.68 | 18.5 | -1.55 |
| c1cncc(OC[C@]23COC[C@H]2CN(Cc2cccs2)C3)c1 | -3.94 | 5.41 | 4.12 | 0.208 | -2.85 | -2.34 | -0.417 | 6.85 | 11.9 | -3 | 6.93 | 15.8 | 4.29 |
| Cc1oc(-c2ccco2)nc1CC(=O)N1CCN(C2CCC2)CC1 | -7.4 | 7.79 | -0.115 | -1.25 | 1.16 | 1.08 | 4 | 12.8 | 2.52 | 24.8 | 0 | 7.06 | -19 |
| CC(C)N1CCC2(CCN(C(=O)c3cccnc3)CC2)C1 | 1.13 | 10.8 | 1.7 | 4.26 | -12.5 | -9.68 | 8.6 | 20.9 | -1.74 | -5.59 | -24.9 | 10.3 | -2.2 |
| Cn1cc(CN2C[C@@H]3[C@@H](C2)OCC(=O)N3Cc2ccncc2)cn1 | -5.79 | 3.9 | 4.5 | – | -1.61 | 1.07 | 0.81 | 15.8 | 8.18 | 1.35 | -0.526 | 17.9 | 0.0412 |
